# Assay results taken from PubChem BioAssay (NCATS).
# Several values for one entry are separate records, joined by “and”; a condition that tells them apart may be missing. Equal entries are not always repeated. Inconclusive results are not listed. More than one record can exist for a structure, and the calls need not agree. Unmarked numbers belong to inactive results. Activity calls are given as the source filed them. Unless noted, calls come from the whole dose curve; as a rule, active = well fitted curve in the direction sought with a large enough effect; inconclusive = small, poorly fitted or top-dose-only effect, or another doubt; inactive = no such curve, though single readings can be large; an effect the other way counts as inactive or inconclusive.
# Assays:
# [1] = target: Cellular tumor antigen p53 (Homo sapiens) (UniProt P04637); test: Primary qHTS for small molecule compounds that upregulate eGFP-tagged delta133p53alpha (in N-terminal) cells. (AID 2060322); conditions: NCI-H358 eGFP-delta133p53alpha fluorescence, 24 h; activation: stronger effect = higher value; note: nearly all actives have a fitted effect of over 75% in size; note: potency is the fitted concentration of half-maximal effect;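 for activation: cells pre-induced with doxycycline then dosed without doxycycline; series mostly up to about 56 µM; 0% = DMSO vehicle and 100% = reference activator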
# Cellular tumor antigen p53 (Homo sapiens), sequence (P04637 whole entry, looked up, the tested form may be a part): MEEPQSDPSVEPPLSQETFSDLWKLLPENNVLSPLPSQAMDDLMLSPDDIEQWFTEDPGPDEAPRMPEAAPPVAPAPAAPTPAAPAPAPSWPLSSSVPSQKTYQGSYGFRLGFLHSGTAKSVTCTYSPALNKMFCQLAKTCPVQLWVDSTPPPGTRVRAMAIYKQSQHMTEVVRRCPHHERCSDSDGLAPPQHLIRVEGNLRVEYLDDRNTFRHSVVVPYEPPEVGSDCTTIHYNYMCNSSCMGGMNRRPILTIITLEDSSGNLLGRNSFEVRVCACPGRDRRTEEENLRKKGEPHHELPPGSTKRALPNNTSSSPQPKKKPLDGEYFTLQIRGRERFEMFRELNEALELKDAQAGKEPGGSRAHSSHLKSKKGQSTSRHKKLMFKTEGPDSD
# How it was run: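 NCI-H358 cells pre-induced 24 h with 10 ng/ml doxycycline for eGFP-delta133p53alpha, plated dox-free and exposed 24 h at 37C to titrated compounds. Fixed, Hoechst-stained; gated GFP peak intensity by laser scanning cytometry, normalized to DMSO (0%) and 57.5 uM 5-azacytidine (100%).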
# [2] = BET inhibitor-based combinations targeting novel dependencies in MECOM-rearranged (r) AML: SET-2 cell line (AID 2202231); conditions: SET-2 AML cells viability, CellTiter-Glo luminescence, 48 h; viability: stronger effect = lower value, concentration not given here; note: nearly all actives have a fitted effect of over 35% in size; note: potency is the fitted concentration of half-maximal effect;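 for viability: plate controls were DMSO treated cells for no effect and wells without cells for full effect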
# How it was run: (§1)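 Luminescent ATP readout (CellTiter-Glo) after 48 hr drug exposure gives viability. Curves span 11 concentrations and are normalized to DMSO and empty wells. Activity is reported as area under the curve and its Z-transform within each cell line.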
# [3] = BET inhibitor-based combinations targeting novel dependencies in MECOM-rearranged (r) AML: OCI-AML3 cell line (AID 2202232); conditions: Potency: OCI-AML3 viability; note: nearly all actives have a fitted effect of over 35% in size; note: potency is the fitted concentration of half-maximal effect
# How it was run: as §1
# [4] = BET inhibitor-based combinations targeting novel dependencies in MECOM-rearranged (r) AML: UCSD-AML1 cell line (AID 2202235); note: nearly all actives have a fitted effect of over 40% in size; note: potency is the fitted concentration of half-maximal effect
# How it was run: (§2)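 Luminescent ATP readout (CellTiter-Glo, 15 min at room temperature) after 48 hr drug exposure gave viability. Dose-response curves, normalized to DMSO and empty-well controls, were summarized as area under the curve and its mean-centred Z-score.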
# [5] = BET inhibitor-based combinations targeting novel dependencies in MECOM-rearranged (r) AML: AML-191 cell line (AID 2202236; note: nearly all actives have a fitted effect of over 35% in size; note: potency is the fitted concentration of half-maximal effect)
# How it was run: as §1
# [6] = BET inhibitor-based combinations targeting novel dependencies in MECOM-rearranged (r) AML: AML-194 cell line (AID 2202237; note: nearly all actives have a fitted effect of over 40% in size; note: potency is the fitted concentration of half-maximal effect)
# How it was run: as §1
# [7] = target: Aldehyde dehydrogenase, mitochondrial (Homo sapiens) (UniProt P05091); test: qHTS for Inhibitors of the Aldehyde Dehydrogenase Family (ALDH2) Primary screen (AID 2061308);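 note: plate controls were vehicle for no effect and reference inhibitor for full effect; nearly all actives have a fitted effect of over 55% in size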
# [8] = BET inhibitor-based combinations targeting novel dependencies in MECOM-rearranged (r) AML: MV-4-11 cell line (AID 2202233); note: nearly all actives have a fitted effect of over 45% in size; note: potency is the fitted concentration of half-maximal effect
# How it was run: as §2
# [9] = BET inhibitor-based combinations targeting novel dependencies in MECOM-rearranged (r) AML: HNT-34 cell line (AID 2202234); note: nearly all actives have a fitted effect of over 35% in size; note: potency is the fitted concentration of half-maximal effect
# How it was run: as §2
# [10] = target: Cellular tumor antigen p53 (Homo sapiens) (UniProt P04637); test: Primary qHTS for small molecule compounds that upregulate eGFP-tagged delta133p53alpha (in C-terminal) cells. (AID 2060324); note: potency is the fitted concentration of half-maximal effect
# How it was run: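 Doxycycline (100 ng/ml, 24 h) first induced the eGFP fusion in NCI-H358 C-terminal-tag cells. Washed-out cells then received titrated compounds for 24 h at 37 °C before paraformaldehyde fixation, Hoechst staining and cytometric GFP quantification.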
# [11] = target: Aldehyde dehydrogenase, mitochondrial (Homo sapiens) (UniProt P05091); test: qHTS for Inhibitors of the Aldehyde Dehydrogenase Family (ALDH2) Validation screens (AID 2061302; active = well fitted inhibition curve with a large enough effect; title and protocol of this record describe different tests;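 note: plate controls were DMSO vehicle for no effect and maximal DPI positive control response for full effect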)
compound,measurement,setting,value
CCCOc1ccc(C(=O)OCCN(CC)CC)cc1N,Potency,[1],24.3 µM (active)
same,activation,[1],9.6%
same,viability,[2],101%
same,Potency,[3],inactive
same,Potency,[4],inactive
same,Potency,[5],inactive
same,Potency,[6],inactive
COc1cc(N2CCC(O)CC2)ccc1Nc1cc(Nc2ccccc2S(=O)(=O)C(C)C)c2cc[nH]c2n1,Potency,[1],16.6 µM (active)
same,activation,[1],-59.5%
same,Potency,[7],inactive
same,Potency,[3],18.6 µM (active)
same,Potency,[8],18.6 µM (active)
same,Potency,[9],18.6 µM (active)
same,Potency,[4],26.3 µM (active)
same,Potency,[5],16.6 µM (active)
Cc1coc2c1C(=O)C(=O)c1c-2ccc2c1CCCC2(C)C,Potency,[1],8.49 µM (active)
same,activation,[1],36.5%
same,viability,[2],97.6%
same,Potency,[9],18.6 µM (active)
same,Potency,[4],inactive
same,Potency,[5],inactive
same,Potency,[6],inactive
COc1ncnc(NS(=O)(=O)c2ccc(N)cc2)c1OC,Potency,[1],27.3 µM (active)
same,activation,[1],26.8%
same,viability,[2],116%
same,Potency,[3],inactive
same,Potency,[8],inactive
same,Potency,[9],inactive
same,Potency,[4],inactive
same,Potency,[5],inactive
same,Potency,[6],inactive
COc1ccc(Br)cc1S(=O)(=O)NC(=O)/C=C/c1ccccc1Cc1ccc2ccccc2c1,activation,[1],-15.8%
same,Potency,[10],inactive
Cn1cc(C(F)(F)F)nc1-c1ccc(OCC(O)CNCCOc2ccc(O)c(C(N)=O)c2)cc1 (stereo unspecified),activation,[1],-30.5%
same,Potency,[10],inactive
N#Cc1cc([N+](=O)[O-])c2sc(C(N)=O)[n+]([O-])c2c1,activation,[1],-56.4%
same,Potency,[10],inactive
C[C@H](NC(=O)/C(C#N)=C/c1ccc(O)c(O)c1)c1ccccc1,activation,[1],-11.2%
same,Potency,[10],inactive
Oc1ccc(/C=C/c2ccc(/C=C/c3ccc(O)cc3)c(Br)c2)cc1,Potency,[1],3.38 µM (active)
same,Potency,[10],inactive
C[n+]1cc2c3c(ccc2c2ccc4cc5c(cc4c21)OCO5)OCO3,Potency,[1],1.9 µM (active) and 2.39 µM (active)
same,Potency,[10],7.57 µM (active)
CCCCCCCCCC(=O)NC(CN1CCOCC1)[C@H](O)c1ccccc1 (stereo partly specified),activation,[1],-7.14%
same,Potency,[10],inactive
C=CCN1CCc2c(cc(O)c(O)c2Cl)C(c2ccccc2)C1 (stereo unspecified),activation,[1],-14.2%
same,Potency,[10],inactive
N=C(N)SCCc1cnc[nH]1,activation,[1],-28.5%
same,Potency,[10],inactive
same,Potency,[11],inactive
CC(=O)N(O)CCCCCNC(=O)CCC(=O)N(O)CCCCCNC(=O)CCC(=O)N(O)CCCCCN,Potency,[1],1.36 µM (active)
same,activation,[1],41.2%
same,Potency,[2],20.9 µM (active)
same,Potency,[3],11.8 µM (active)
same,Potency,[8],11.8 µM (active)
same,Potency,[9],9.34 µM (active)
same,Potency,[5],8.33 µM (active)
same,Potency,[6],9.34 µM (active)
C[C@H]1c2cccc(O)c2C(O)=C2C(=O)[C@]3(O)C(O)=C(C(N)=O)C(=O)[C@@H](N(C)C)[C@@H]3[C@@H](O)[C@@H]21,Potency,[1],15.5 µM (active) and 2.73 µM (active)
same,activation,[1],-2.21%
same,Potency,[9],18.6 µM (active)
same,Potency,[5],26.3 µM (active)
same,Potency,[6],23.5 µM (active)
CC(C)[C@H](C(=O)Nc1ccc(C(=O)NO)cc1)c1ccccc1,Potency,[1],30.6 µM (active)
same,activation,[1],66.7%
same,Potency,[3],0.742 µM (active)
same,Potency,[8],0.372 µM (active)
same,Potency,[4],0.833 µM (active)
same,Potency,[5],0.662 µM (active)
same,Potency,[6],0.833 µM (active)
NC1(C(=O)O)CCc2cc(C(=O)O)ccc21 (stereo unspecified),activation,[1],7.39%
same,Potency,[10],inactive
O=C(O)C1=CC(=C(c2ccc(O)c(C(=O)O)c2)c2ccc(O)c(C(=O)O)c2)C=CC1=O,activation,[1],-71.6%
same,Potency,[10],inactive
O=C(OCCN1CCOCC1)C1(c2ccccc2)CCCCC1,activation,[1],-19.6%
same,Potency,[10],inactive
CCN(CC)CCOC(=O)c1cc(Cl)c(N)cc1OC,activation,[1],-18.7%
same,Potency,[10],inactive
same,Potency,[11],inactive
COc1ccc(-c2cc3ncc(C)n3c(Nc3ncccc3C(N)=O)n2)cc1OC,activation,[1],2.48%
same,Potency,[10],10.7 µM (active)
Brc1c(Br)c(Br)c2n[nH]nc2c1Br,activation,[1],-52.8%
same,Potency,[10],inactive
NC(C(=O)N[C@@H]1C(=O)N2C(C(=O)O)=C(Cl)CS[C@H]12)c1ccccc1 (stereo partly specified),activation,[1],6.44%
same,Potency,[10],inactive
same,Potency,[11],inactive
O=C(NCC1CCCCN1)c1cc(OCC(F)(F)F)ccc1OCC(F)(F)F (stereo unspecified),Potency,[1],27.3 µM (active)
same,activation,[1],9.6%
same,viability,[2],112%
same,Potency,[8],inactive
same,Potency,[5],inactive
same,Potency,[6],inactive
CC1=C(CC(=O)O)c2cc(F)ccc2/C1=C\c1ccc(S(C)=O)cc1 (stereo unspecified),activation,[1],19.2% and 25%
same,Potency,[10],inactive
O=c1cc(-c2ccccc2)oc2c(O)c(O)ccc12,activation,[1],-43.5%
same,Potency,[10],inactive
O=C(CCCCCCC(=O)Nc1ccc([C@H]2O[C@@H](CSc3nc(-c4ccccc4)c(-c4ccccc4)o3)C[C@@H](c3ccc(CO)cc3)O2)cc1)NO,Potency,[1],5.36 µM (active)
same,activation,[1],47.5%
same,Potency,[7],inactive
same,viability,[2],106%
same,Potency,[9],6.05 µM (active)
